Measured values: PubChem BioAssay AID1259421 (Broad Institute, 2018)
“And” between values parts separate entries of the source, which are not always exact repeats. Equal values may be shown once. The whole screen tested about 6,400 compounds, of which about 610 (9.5%) were called active. Rule as the data show it: active = activity change below about -70%; inconclusive = no clear call, values can overlap the other calls; inactive = above that. Only a selection was taken, and actives are over-represented in it overall. Some structures have more than one record in an assay (separate samples or runs), and their calls can disagree.

Experiment: T. gondii ME49Luc in HeLa cells, luciferase assay, 72 h, no IFN-y (AID 1259421)
Details: stronger effect = lower value, concentration not given here

Row | SMILES | activity change, negative = inhibition
1 | CO[C@H]1CCC(O[C@H]2CC([C@]3(C)CC[C@]4(C[C@H](O)[C@@H](C)[C@@H]([C@@H](C)/C=C(\C)C(=O)[C@H](C)C[C@H](C)C(=O)O)O4)O3)O[C@]3(O[C@@H](C4O[C@@](O)(CO)[C@H](C)C[C@@H]4C)C[C@@H]3C)[C@@H]2C)O[C@@H]1C (stereo not given in full) | -83.8% (active)
2 | C[N+]1(C)CCc2cc3c(cc2[C@H]1C1OC(=O)c2c1ccc1c2OCO1)OCO3 (stereo not given in full) | 9.96% (inactive)
3 | CCCCCOc1c(OC)ccc2cc(C(=O)NCc3ccc4c(c3)OCO4)c(=O)[nH]c12 | 23.5% (inactive) and -61.7% (inactive)
4 | Cc1cc(C)cc(C(=O)OC2CC3CCC(C2)N3C)c1 (stereo not given) | -12.3% (inactive) and -9.52% (inactive)
5 | c1ccc(C2CNCc3ccccc32)cc1 (stereo not given) | 5.48% (inactive)
6 | C[C@]12CC[C@H](O)C[C@H]1CC[C@@H]1[C@@H]2C[C@@H](O)[C@]2(C)[C@@H](C3=CC(=O)OC3)CC[C@]12O | -93.5% (active)
7 | O=C(O)CCCOc1ccc(Cl)cc1Cl | 9.07% (inactive)
8 | CN1C2CCC1CC(OC(c1ccc(F)cc1)c1ccc(F)cc1)C2 (stereo not given) | 22.3% (inactive) and 38.4% (inactive)
9 | CO[C@H]1[C@H](O)[C@@H](O[C@H]2CC[C@]3(C=O)C4CC[C@]5(C)[C@@H](C6=CC(=O)OC6)CC[C@]5(O)C4CC[C@@H]3C2)O[C@@H](C)[C@@H]1O (stereo not given in full) | -88% (active)
10 | OC1CC2CCCC(C1)N2Cc1ccccc1 (stereo not given) | 4.85% (inactive)
11 | C[C@@H]([C@H](O)c1ccccc1)N(C)C | -0.751% (inactive) and -3.37% (inactive)
12 | C=C1CC2C(CC[C@]3(C)C(=O)CCC23)[C@@]2(C)C=CC(=O)C=C12 (stereo not given in full) | 11.4% (inactive)
13 | CCCCOC(=O)c1ccccc1C(=O)OCCCC | 3.08% (inactive) and -9.32% (inactive)
14 | Cc1nnc2n1-c1sc(CCC(=O)N3CCOCC3)cc1C(c1ccccc1Cl)=NC2 | 10% (inactive) and 7.36% (inactive)
15 | C[C@H]1CN(Cc2ccc(CC(=O)N3CCC(Nc4cccc(F)c4)CC3)cc2)CCN1 | 4.86% (inactive)
16 | CCNC(=O)C1OC(n2cnc3c(N)ncnc32)C(O)C1O (stereo not given) | 1.34% (inactive)
17 | CN1[C@@H]2CC[C@H]1CC(OC1c3ccccc3CCc3ccccc31)C2 (stereo not given in full) | 15.8% (inactive)
18 | O=C1CN=C(c2cccc(Br)c2)c2oc3ccccc3c2N1 | 22.5% (inactive)
19 | CCCC(C)C1(CC)C(=O)NC(=O)NC1=O (stereo not given) | 19.8% (inactive)
20 | C[C@@H]1C[C@@H]([C@H](O)CC2CC(=O)NC(=O)C2)C(=O)[C@@H](C)C1 | -81.3% (active) and -84.7% (active)
21 | O=C1NC(=O)c2c1c1c3ccccc3n3c1c1c2c2ccccc2n1C1CCC3O1 | -71.9% (active)
22 | Cc1ccccc1-n1c(CF)nc2ccc(N)cc2c1=O | 11.5% (inactive)
23 | CC(C)(C)NC[C@H](O)COc1cccc2[nH]c(C#N)cc12 | 0.543% (inactive)

Row | SMILES | activity change, negative = inhibition
24 | CC(Cc1ccc(O)cc1)NCC(O)c1cc(O)cc(O)c1 (stereo not given) | -70.6% (active) and 10.9% (inactive)
25 | CC(=O)[C@H]1CC[C@H]2[C@@H]3CC[C@H]4C[C@H](O)CC[C@]4(C)[C@H]3C(=O)C[C@]12C | 12.1% (inactive)
26 | CC(C)NCC(O)c1ccc(N)c(C#N)c1 (stereo not given) | 11.6% (inactive) and -5.38% (inactive)
27 | CN1CC[C@@H]2CN3CCc4cccc(c43)[C@@H]2C1 | 3.72% (inactive)
28 | C[C@]12CCC3C(CC[C@H]4CC(=O)CC[C@]34C)C1CCC2=O (stereo not given in full) | 1.73% (inactive)
29 | Nc1ccc([As](=O)(O)O)cc1 | 2.94% (inactive)
30 | COc1ccc2c(c1)[C@]13CCCC[C@H]1[C@H](C2)N(C)CC3 | 16.4% (inactive)
31 | CC(C)C[C@H](NC(=O)[C@H](Cc1ccccc1)NC(=O)CNC(=O)[C@H](C)NC(=O)[C@@H](N)Cc1ccc(O)cc1)C(=O)O | 15.2% (inactive)
32 | C[C@@H]1O[C@@H](O[C@@H]2C[C@@H](O)[C@]3(CO)[C@H]4[C@H](O)C[C@]5(C)[C@@H](C6=CC(=O)OC6)CC[C@]5(O)[C@@H]4CC[C@]3(O)C2)[C@H](O)[C@H](O)[C@H]1O | -77.1% (active)
33 | c1cc(Cc2cnc[nH]2)ccn1 | 4.56% (inactive)
34 | CC(=O)O[C@H]1C[C@@H](OC(C)=O)C(C)(C)C2C[C@@H](OC(C)=O)[C@]3(C)C(CC[C@@]4(C)[C@H](c5ccoc5)C(=O)[C@H]5O[C@]543)[C@]21C (stereo not given in full) | 11.1% (inactive)
35 | C/C(=C\c1csc(C)n1)[C@@H]1C[C@@H]2O[C@@H]2CCC[C@H](C)[C@H](O)[C@@H](C)C(=O)C(C)(C)[C@@H](O)CC(=O)O1 | -69.4% (inactive)
36 | O=C1Nc2ccc(Cl)cc2C(c2ccccc2Cl)=NC1O (stereo not given) | 5.64% (inactive)
37 | Cl/C=C\C[N+]12CN3CN(CN(C3)C1)C2 | 5.98% (inactive)
38 | CC(=O)OC[C@]12CCC(C)=C[C@H]1O[C@@H]1[C@H](O)[C@@H](OC(C)=O)[C@@]2(C)[C@@]12CO2 | -82.7% (active)
39 | CC(C)[C@@]1(NC(=O)[C@@H]2CC3c4cccc5[nH]cc(c45)C[C@H]3N(C)C2)O[C@@]2(O)[C@@H]3CCCN3C(=O)[C@H](Cc3ccccc3)N2C1=O (stereo not given in full) | -13.7% (inactive)
40 | C#C[C@]1(O)C=C[C@H]2[C@@H]3CCC4=CC(=O)CC[C@@H]4[C@H]3CC[C@@]21CC | -40.4% (inactive)
41 | Cc1c(N2C(=O)[C@@H]3[C@H](O)CCN3C2=O)ccc(C#N)c1Cl | 8.89% (inactive)
42 | O=C(O)CCCCCCNC1c2ccccc2CCc2ccccc21 | 30.7% (inactive)
43 | C[C@H]1CCC/C=C/[C@@H]2C[C@H](O)C[C@H]2[C@H](O)/C=C/C(=O)O1 | -94.5% (active)
44 | Cc1[nH]cnc1CCN | 7.41% (inactive)
45 | O=c1cccc2n1C[C@H]1CNCC2C1 | 4.99% (inactive)
